Measurements as given in PubChem BioAssay (NCI).
The panel holds about 83,000 compounds, 20% with a hit somewhere; the sample as a whole holds those more often.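 Activity criterion: percent growth below 10, measured after cells in 96-well plates were exposed to a single compound concentration for 48 hours.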 Values without a mark were called inactive. The source made the active and inactive calls.

Assays:
Test in all cases: NCI-60 one-dose screen, 48 h (100 = growth as untreated, 0 = no growth, -100 = all killed)
Settings in all cases: 10 µM unless noted
[1] = test system: NCI-H23 lung
[2] = test system: NCI-H226 lung
[3] = test system: NCI-H322M lung
[4] = test system: HOP-62 NSCLC
[5] = test system: NCI-H460 lung
[6] = test system: NCI-H522 lung
[7] = test system: A549/ATCC NSCLC
[8] = test system: 786-0 renal
[9] = test system: COLO 205 colon
[10] = test system: DU-145 prostate
[11] = test system: K-562 leukemia
[12] = test system: MDA-MB-231 breast
[13] = test system: RXF 393 renal
[14] = test system: SF-268 CNS
[15] = test system: SF-295 CNS
[16] = test system: SF-539 CNS
[17] = test system: UACC-257 melanoma
[18] = test system: M14 melanoma
[19] = test system: HCT-15 colon
[20] = test system: MALME-3M melanoma

| Structure (SMILES) | growth [1] | growth [2] | growth [3] [%] | growth [4] [%] | growth [5] | growth [6] | growth [7] [%] | growth [8] [%] | growth [9] | growth [10] | growth [11] | growth [12] | growth [13] [%] | growth [14] [%] | growth [15] [%] | growth [16] | growth [17] [%] | growth [18] | growth [19] | growth [20] [%] |
| --- | --- | --- | --- | --- | --- | --- | --- | --- | --- | --- | --- | --- | --- | --- | --- | --- | --- | --- | --- | --- |
| C[N+]1(CCC[N+]2(C)C[C@@H]3[C@H](C2)[C@@H]2C=C[C@H]3C2)CCOCC1 (stereo partly specified) | 105% | 110% | 106 | 94.3 | 116% | 106% | 111 | 109 | 104% | 140% | 110% | 104% | 121 | 115 | 113 | 100% | 112 | 108% | 91.4% | – |
| O=C(Nc1nc2ccccc2s1)c1cc(-c2ccc(F)cc2)n2nc(-c3ccccc3)cc2n1 | 68.7% | 89.1% | 60.1 | 63.8 | 29.3% | 101% | 51.2 | 11.7 | 65.2% | 89.1% | 59.1% | 64.6% | 121 | – | 40.3 | 63.8% | 69 | 79.2% | 53.7% | – |
| O=C(Nc1nc(-c2ccccc2)cs1)c1cc(O)c(O)c(O)c1 | 59.6% | 67.9% | 69.1 | 46.4 | 34.7% | -29.4% (active) | 46.2 | 41.6 | 84.5% | 57.7% | 19.6% | 44% | – | 43.7 | 58.5 | 42% | 80.9 | 54.4% | 27.3% | – |
| CCCOc1ccc2c(c1)CC[C@@H]1[C@@H]2CC[C@@]2(C)[C@H]1CC[C@]2(C)O | 93.2% | 92.3% | 71.4 | 89.7 | 35.8% | 76.4% | 63.7 | 90.3 | 28.2% | 91.6% | 1.46% (active) | 51.1% | 83.7 | 81.5 | 58.7 | 67.5% | 73.8 | 79.5% | 56.7% | – |
| COc1ccc2[nH]cc(/C=C3/C(=O)Nc4ccc(F)cc43)c2c1 | 75.8% | 91.5% | 94 | 105 | 83.3% | 81.5% | 72.3 | 115 | 97.7% | 95.3% | 72.1% | 87.6% | 91.5 | – | 95.6 | 99.4% | 99.8 | 98.2% | 75.6% | – |
| Cc1cc([N+](=O)[O-])c(C)cc1C(=O)O | 104% | 99.8% | 92.7 | 103 | 111% | 96.1% | 108 | 97 | 108% | 109% | – | 110% | 112 | 99.8 | 96.9 | 98.5% | 105 | 100% | 97.3% | 102 |
| COc1ccc(-c2c(N)noc2-c2cc(OC)c3c(c2)OCCO3)cc1 | 1.48% (active) | -17.1% (active) | 53 | 23 | 7.94% (active) | 0.361% (active) | 21.3 | 13.1 | -75.8% (active) | -17.2% (active) | – | 27.5% | 39.2 | 26.8 | 12.8 | 4.21% (active) | 72.6 | -16.2% (active) | 15.7% | 81.2 |
| O=C(/C(=C/c1cccc([N+](=O)[O-])c1)c1ccccc1)c1ccccc1 | 68% | 58.8% | 80.6 | 91.2 | 67.9% | 43.8% | 53.6 | 68.4 | 86.3% | 19.8% | 4.03% (active) | 51.6% | – | 34.4 | 64.2 | 81.6% | 36.5 | 46.4% | 16.6% | – |
| COC(=O)CCC1=C(CC(=O)OC)C(C)=N/C1=C\c1[nH]c(-c2ccc[nH]2)cc1OC | 49.4% | 54.5% | 53.3 | 46.1 | 19.1% | -7% (active) | 18 | 50.2 | 30.5% | 36.9% | -3.71% (active) | -12.2% (active) | 52.8 | 44.8 | 39.3 | 38.8% | 32.5 | – | 8.89% (active) | – |
